TDP1 cell noCPT = qHTS for Inhibitors of human tyrosyl-DNA phosphodiesterase 1 (TDP1): qHTS in cells in absence of CPT | actives 15% (n = 420,000) | Potency, µM (series often up to 46.2 µM), most hits filed as inhibitors | DT40 Tdp1-/- hTDP1 cells, no CPT, ATP luminescence, 48 h | AID 686978, 2013; further: nearly all actives have a fitted effect of over 55% in size
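Stably hTDP1-transfected Tdp1-null chicken DT40 cells were treated with library compounds minus camptothecin and grown for at least 48 hr at 37 °C, after which cellular ATP was quantified by luminescence.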
ALOX12 inh = inhibitors of human 12S-lipoxygenase ALOX12 | purified 12hLO, xylenol orange hydroperoxide absorbance | P18054 | actives 1.1% (n = 580,000) | Potency, µM (highest dose often 108 µM), usual class: inhibitors
Target sequence (P18054 whole entry, looked up): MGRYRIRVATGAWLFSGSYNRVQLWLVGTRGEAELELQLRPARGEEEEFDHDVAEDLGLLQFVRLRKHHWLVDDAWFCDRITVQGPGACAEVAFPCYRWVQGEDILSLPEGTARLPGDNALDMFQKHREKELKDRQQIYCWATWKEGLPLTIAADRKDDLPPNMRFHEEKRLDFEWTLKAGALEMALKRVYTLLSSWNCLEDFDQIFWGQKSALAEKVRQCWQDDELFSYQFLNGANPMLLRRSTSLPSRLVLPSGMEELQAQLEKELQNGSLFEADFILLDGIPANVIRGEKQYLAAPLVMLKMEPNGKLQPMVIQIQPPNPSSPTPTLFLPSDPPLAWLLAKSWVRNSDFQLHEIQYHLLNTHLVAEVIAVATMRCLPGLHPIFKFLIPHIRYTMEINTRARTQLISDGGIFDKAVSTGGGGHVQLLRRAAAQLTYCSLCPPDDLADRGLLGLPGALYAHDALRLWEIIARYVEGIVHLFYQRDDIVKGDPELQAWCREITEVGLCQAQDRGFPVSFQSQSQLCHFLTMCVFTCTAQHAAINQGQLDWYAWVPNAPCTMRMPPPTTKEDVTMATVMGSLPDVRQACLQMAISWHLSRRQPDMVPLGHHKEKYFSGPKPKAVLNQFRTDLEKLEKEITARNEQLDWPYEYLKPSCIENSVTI
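Purified human 12hLO at 150 nM in 25 mM Hepes, 0.01% Triton X-100, pH 7.0, preincubated 15 min at room temperature with compound. Reaction started with 40 uM arachidonic acid, 30 min at room temperature. Hydroperoxide measured by Fe-xylenol orange, 573/405 nm absorbance ratio.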
HT1080 IDH1KD tx = toxicity to HT-1080 IDH1 knockdown cells (counter line) | AID 686971 | HT-1080 IDH1 knockdown viability, ATP luminescence, 48 h | Potency, µM (top dose mostly 46.1 µM), usual class: cytotoxic | actives 2% (n = 360,000)
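HT-1080-IDH1KD cells (IDH1 knocked down), 750/well in RPMI with 5% FBS, treated with compound 48 h at 37 degrees C. Viability by CellTiter-Glo luminescence, normalised to DMSO and no-cell wells; concentration-response curves classed.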
DT40 TDP1 CPT = DT40-hTDP1 cell growth loss with CPT. chicken DT40 Tdp1-/-;hTDP1 cells + 20 nM CPT, ATP luminescence, 48 h. Potency, µM (top dose mostly 46.2 µM), usual class: inhibitors. actives 12% (n = 420,000). AID 686979; further: nearly all actives have a fitted effect of over 55% in size
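Chicken DT40 Tdp1-/- cells complemented with human TDP1, 400 cells/well, exposed to compounds plus 20 nM camptothecin for at least 48 h at 37 C; viability read as ATP content by CellTiter-Glo luminescence.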
HT1080-NT tox = kills 2HG-producing HT-1080-NT fibrosarcoma cells; HT-1080-NT fibrosarcoma viability, CellTiter-Glo ATP luminescence, 48 h; Potency, µM (series often up to 46.1 µM), hits mostly cytotoxic; actives 1.6% (n = 360,000);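 further: NT is the 2HG producing partner of a matched IDH1 knockdown line; nearly all actives have a fitted effect of over 55% in size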
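Luminescent CellTiter-Glo readout after 48 hours of compound exposure at 37 degrees C defined viability of HT-1080-NT cells. Activity was normalized to DMSO wells and cell-free media wells; concentration-response curves were fitted and assigned curve classes.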
IL-1B inflam inh = inhibitors of inflammasome signaling (IL-1 beta secretion); THP-1 LPS/ATP IL-1B secretion, AlphaLISA, 16 h; hits give low values; activity change, % at 57.5 µM; actives 4.7% (n = 360,000); in the data active means activity change below about -50%; inconclusive means mostly about -30% to -49%
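Secreted IL-1B measured by AlphaLISA bead assay after 16 h compound exposure of THP-1 cells; compounds (final up to 57.5 uM) added 1 h before LPS (250 ng/mL) and ATP (1.25 mM) stimulation; lower signal means less secretion.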
Numbers stand for hits; . = inactive; ? = inconclusive; / = no result shown; [ ] = dose if it differs, or a comment. This is one part of a sample in which hits are shown more often than they occur. Unless noted, the call rests on the fitted dose curve; in most records, active means well fitted curve in the direction sought with a large enough effect; inconclusive means small, poorly fitted or top-dose-only effect, or another doubt; inactive means no such curve, though single readings can be large; an effect the other way counts as inactive or inconclusive.

SMILES | TDP1 cell noCPT | ALOX12 inh | HT1080 IDH1KD tx | DT40 TDP1 CPT | HT1080-NT tox | IL-1B inflam inh
COc1cccc(C2c3[nH]c4ccccc4c3C[C@H]3C(=O)N(c4ccccc4C(=O)NCCCN4CCOCC4)C(=O)N23)c1 (stereo partly drawn) | 13µM | . | . | 12µM | ? | .
O=[N+]([O-])c1ccc(Cl)nc1 | / | . | / | / | / | /
COc1ccc(C(=O)/C=C/Nc2ccccn2)c(OC)c1 | ? | . | ? | . | . | -63.0
CN(C)c1ccc(CN2CCC3(C2)C(=NC2CCCCC2)NC(=O)N3c2cccnc2)cc1 (stereo not drawn) | / | .[6.33 µM] | / | / | / | /
COc1ccc(-n2c(C(C)n3nc(C)c([N+](=O)[O-])c3C)n[nH]c2=S)cc1 (stereo not drawn) | . | ? | . | . | . | .
CCOC(=O)N1CCN(S(=O)(=O)c2cc(OCC(=O)NC3CCCCC3)c(C)cc2Cl)CC1 | . | . | . | . | . | .
CC(=O)c1c(C)oc2ccc(N(C(C)=O)S(=O)(=O)c3cccc4cccnc34)cc12 | 4.1µM | . | 26µM | 2.1µM | ? | .
COc1ccc(CN(Cc2ccccc2)C(=O)COC(C)=O)cc1COc1ccc(NC(C)=O)cc1 | ? | / | . | ? | . | /
COc1ccc(NC(=O)CC(C)n2nc(C)cc2C)cc1Cl (stereo not drawn) | ? | . | / | . | / | /
NC(=S)n1[nH]c(-c2ccc([N+](=O)[O-])cc2)c(N=Nc2cccc([N+](=O)[O-])c2)c1=O | ? | ? | 0.82µM | ? | 1.5µM | .
Cc1ccc(C(=O)OCC(=O)N2CCOCC2)cc1 | . | . | . | . | . | .
O=C(c1ccc(N2CC3CC(C2)[C@H]2CCCC(=O)N2C3)nc1)N1CCN(c2ncccn2)CC1 (stereo partly drawn) | / | . | / | / | / | /
CN(C)c1cccc(Oc2nnnn2[C@H]2CO[C@H]3[C@@H]2OC[C@@H]3N)c1 | / | . | / | / | / | /
CCC(=O)N1CCc2cc(S(=O)(=O)NCc3ccc(C)cc3)ccc21 | 18µM | . | / | 23µM | / | /
CN(c1ccc(OCC(=O)N2CCN(c3ccc(F)cc3)CC2)cc1)S(=O)(=O)c1cccs1 | 25.9µM | ? | . | ? | . | .
COc1ccc(-c2nc3sc(CCNC(=O)C(=O)Nc4c(C)cccc4C)c(C)n3n2)cc1 | . | . | / | . | / | /
Cc1ccc(C(=O)N(Cc2ccco2)Cc2ccco2)cc1 | ? | ? | / | . | / | /
CC(O)CNC(=O)C1CCN(c2nc(-c3ccccc3)nc3c2CCC3)CC1 (stereo not drawn) | / | . | / | / | / | /
Cc1ccc(NC(=O)c2nn(C34CC5CC(CC(C5)C3)C4)cc2[N+](=O)[O-])cc1 | ? | . | . | 23µM | . | .
Cc1ccccc1-c1cc2nc(Oc3cccc(F)c3)n(C)c(=O)c2s1 | ? | . | . | ? | . | .
N#C/C(=C/c1ccc(OC(F)F)cc1)C(=O)Nc1cc(C(F)(F)F)ccc1Cl | / | . | / | / | / | /
COc1cc(NC(=O)c2cc(-c3ccccc3Cl)on2)cc(OC)c1OC | 2.9µM | . | ? | 2.9µM | ? | -81
COC(=O)C1SCC2C(=O)N(Cc3ccc(Cl)c(Cl)c3)CC(=O)N21 (stereo not drawn) | ? | . | . | 23µM | . | .
Cc1cc(N2CCN(C)CC2)nc2ccc(NC(=O)Nc3ccc(F)cc3F)cc12 | . | ? | / | ? | / | /
CN(C)c1ccc(C(=O)/C=C/c2ccco2)cc1 | ? | ? | . | 14.6µM | . | -100.9
SMILES | TDP1 cell noCPT | ALOX12 inh | HT1080 IDH1KD tx | DT40 TDP1 CPT | HT1080-NT tox | IL-1B inflam inh
CCc1noc(-c2ccc(NCc3ccccc3)c([N+](=O)[O-])c2)n1 | 18µM | . | / | 23µM | / | /
Cc1sc2nc(CN3CCCCC3)nc(Nc3ccc4c(c3)OCCO4)c2c1C | . | . | . | . | . | .
COc1cc(C(=O)NCC(c2ccccc2)N(C)C)ccc1OCc1c(C)noc1C (stereo not drawn) | ? | . | ? | 16µM | . | .
CCn1c(C(C)NC(C)=O)nc2ccccc21 (stereo not drawn) | . | . | . | . | . | .
CC(=O)Nc1ccc(CNc2nc(NC(C)C)nc3ccsc23)cc1 | . | . | . | . | . | -90
COC(=O)c1cc(C(=O)NCc2ccc3c(c2)OCO3)cc([N+](=O)[O-])c1 | . | . | . | . | . | -55
COc1ccccc1-c1nccc(Nc2ccc(F)cc2)n1 | ? | ? | / | 23µM | / | /
Cc1cc(N2CCOCC2)nc2ccc(NC(=S)NCc3ccc4c(c3)OCO4)cc12 | 18µM | . | . | ? | . | .
